In PubChem BioAssay:
The source made the active and inactive calls.

Legend:
[1] = binders of probe aFSTL3 on microarray, primary screen, stem cell growth factor project, biochemical, small-molecule microarray, fluorescence 635/667 (AID 1064); settings: higher = more signal;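 also: measures binding of the biotinylated anti-FSTL3 antibody to printed compounds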
[2] = binders from COS7 lysate, DM2A8 probe, primary screen, torsin A project, cell lysate, small-molecule microarray, fluorescence 635/667 (AID 1065); settings: higher = more signal, COS7 lysate expressing mutant human TOR1A
[3] = binders of probe aFGF2 on microarray, primary screen, stem cell growth factor project, biochemical, small-molecule microarray, fluorescence 635/667 (AID 1067); settings: higher = more signal;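 also: measures binding of biotinylated aFGF2 protein to printed compounds on slides; z-score merges feature fluorescence and signal-to-noise across triplicate slides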
[4] = binders of probe aFGF10 on microarray, primary screen, stem cell growth factor project, biochemical, small-molecule microarray, fluorescence 635/667 (AID 1071); settings: higher = more signal;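 also: score merges 667 nm spot intensity and signal to noise from triplicate slides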
[5] = biological target: Neurogenic locus notch homolog protein 2 (Homo sapiens) (UniProt Q04721); experiment: Notch2 binders on small-molecule microarrays, primary screen, biochemical, small-molecule microarray, 635 nm fluorescence, stem cell growth factors (AID 1073); settings: Notch2 binding, higher = more signal
[6] = biological target: Pro-neuregulin-1, membrane-bound isoform (Homo sapiens) (UniProt Q02297); experiment: NRG1 binders on small-molecule microarrays, primary screen, psychiatric disease protein project, biochemical, small-molecule microarray, fluorescence 635/667 (AID 1075); settings: NRG1 binding, 635 nm fluorescence, higher = more signal;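 also: score combines 667 nm spot fluorescence with signal to noise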
[7] = test system: Neuregulin-1 EGF-like domain; experiment: binders of neuregulin-1 EGF-like domain, primary screen, biochemical, small-molecule microarray, 635 nm fluorescence (AID 1081); settings: small-molecule microarray binding, higher = more signal;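 also: binding of the protein to compounds printed on small-molecule microarray slides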
[8] = FRG1 promoter luciferase signal modulators, primary screen, FRG1 inhibition for FSHD, cell-based, C2C12 myotubes, firefly/Renilla luciferase, luminescence (AID 1084); settings: higher = more signal, called active from +8 up or from −8 down
[9] = binders of probe aFST on microarray, primary screen, stem cell growth factor project, biochemical, small-molecule microarray, fluorescence 635/667 (AID 1086); settings: higher = more signal;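 also: score merges 667 nm fluorescence with signal-to-noise of each printed compound spot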
[10] = binders of probe aHhip on microarray, primary screen, stem cell growth factor project, biochemical, small-molecule microarray, fluorescence 635/667 (AID 1087); settings: higher = more signal;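 also: score merges spot fluorescence at 667nm with spot signal to noise ratio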
[11] = test system: PRMT1 (protein arginine N-methyltransferase 1); experiment: PRMT1 binders on small-molecule microarrays, primary screen, biochemical, small-molecule microarray, 635 nm fluorescence (AID 1088); settings: small-molecule microarray binding, higher = more signal;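 also: binding of Prmt1 protein to compounds spotted on small-molecule microarray slides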
[12] = yeast growth modulation, basal conditions, primary screen, YJM789 clinical isolate, OD600, 24 h (AID 1089);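 also: growth of clinical yeast isolate S. cerevisiae YJM 789 seeded 1000 cells per well; test concentration not given here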; settings: S. cerevisiae YJM789 growth, higher = more signal, called active from +8 up or from −8 down
[13] = fission yeast growth modulation, primary screen, strain 972, OD600, 24 h, no modulator (AID 1090);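 also: basal condition with compound alone and no growth modifier present; test concentration not given here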; settings: S. pombe 972 growth, higher = more signal, called active from +8 up or from −8 down
[14] = S. cerevisiae growth modulation with rapamycin, primary screen, strain BY4716, OD600, 96 h (AID 1091); settings: higher = more signal, called active from +8 up or from −8 down; also: test concentration not given here
[15] = biological target: Torsin-1A-interacting protein 2 (Homo sapiens) (UniProt Q8NFQ8); experiment: LULL1 binders on small-molecule microarray, primary screen, cell lysate, human LULL1 lysate, 635/667 nm fluorescence (AID 1092); settings: hLULL1 lysate binding, 635 nm fluorescence, higher = more signal;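 also: probe is lysate of COS7 cells overexpressing human LULL1; score merges per-feature 667 nm fluorescence with signal-to-noise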
[16] = E. coli growth modulation, two-sided OD650, primary screen, E. coli filamentation project, strain DRC41, 24 h (AID 1093); settings: OD650, 24 h, higher = more signal, called active from +8 up or from −8 down;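 also: MC1000 strain lacking acrAB efflux and sulA so SOS filamentation is blocked; test concentration not given here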
[17] = small-molecule microarray binders of probe aLefty2, primary screen, biochemical, biotinylated probe, 635/667 nm fluorescence (AID 1094); settings: higher = more signal;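 also: score merges spot fluorescence near 667 nm with spot signal-to-noise ratio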
[18] = test system: Noggin (protein binding on small-molecule microarray); experiment: Noggin binders on small-molecule microarray, primary screen, biochemical, 635/667 nm fluorescence (AID 1095); settings: 635 nm fluorescence, higher = more signal;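 also: score merges 667 nm feature fluorescence with signal to noise over triplicate slides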
[19] = biological target: Neurogenic locus notch homolog protein 3 (Homo sapiens) (UniProt Q9UM47); experiment: NOTCH3 binders on small-molecule microarray, primary screen, biochemical, 635/667 nm fluorescence (AID 1096); settings: NOTCH3 binding, 635 nm fluorescence, higher = more signal
[20] = small-molecule microarray binders of probe aEGFR, primary screen, biochemical, biotinylated probe, 635/667 nm fluorescence (AID 1097); settings: higher = more signal;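 also: probe is a biotinylated anti-EGFR antibody binding compounds printed on slides; score combines fluorescence near 667 nm and signal to noise of each spot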

Pro-neuregulin-1, membrane-bound isoform (Homo sapiens), sequence (Q02297 whole entry, looked up, the tested form may be a part, canonical isoform): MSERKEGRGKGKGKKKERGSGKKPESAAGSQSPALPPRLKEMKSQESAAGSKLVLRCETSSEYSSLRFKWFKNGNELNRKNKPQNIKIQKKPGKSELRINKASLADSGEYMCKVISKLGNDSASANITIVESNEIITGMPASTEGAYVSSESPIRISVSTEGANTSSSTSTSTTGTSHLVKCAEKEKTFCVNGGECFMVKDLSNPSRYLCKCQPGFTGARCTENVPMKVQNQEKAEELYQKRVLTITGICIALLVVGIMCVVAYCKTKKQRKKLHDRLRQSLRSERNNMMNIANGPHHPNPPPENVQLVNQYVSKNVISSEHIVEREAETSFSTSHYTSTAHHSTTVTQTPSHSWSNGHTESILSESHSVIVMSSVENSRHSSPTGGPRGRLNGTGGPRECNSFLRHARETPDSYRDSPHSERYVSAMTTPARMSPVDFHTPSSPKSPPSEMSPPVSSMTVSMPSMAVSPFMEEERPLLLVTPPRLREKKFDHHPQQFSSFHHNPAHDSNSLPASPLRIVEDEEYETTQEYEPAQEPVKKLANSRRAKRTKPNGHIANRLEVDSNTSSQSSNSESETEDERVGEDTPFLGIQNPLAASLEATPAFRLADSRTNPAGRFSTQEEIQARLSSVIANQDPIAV
Torsin-1A-interacting protein 2 (Homo sapiens), sequence (Q8NFQ8 whole entry, looked up): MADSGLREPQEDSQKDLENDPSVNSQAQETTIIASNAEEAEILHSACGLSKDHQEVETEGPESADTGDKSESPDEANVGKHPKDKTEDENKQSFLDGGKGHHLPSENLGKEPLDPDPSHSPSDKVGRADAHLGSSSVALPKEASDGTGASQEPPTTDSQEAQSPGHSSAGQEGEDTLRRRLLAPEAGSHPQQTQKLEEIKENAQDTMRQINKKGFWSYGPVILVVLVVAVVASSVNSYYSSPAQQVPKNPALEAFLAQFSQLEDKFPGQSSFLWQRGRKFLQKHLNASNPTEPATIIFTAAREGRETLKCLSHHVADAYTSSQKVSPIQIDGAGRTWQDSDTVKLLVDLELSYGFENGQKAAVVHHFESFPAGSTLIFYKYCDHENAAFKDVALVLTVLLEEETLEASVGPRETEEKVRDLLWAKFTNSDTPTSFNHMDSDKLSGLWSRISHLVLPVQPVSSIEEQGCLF
Neurogenic locus notch homolog protein 2 (Homo sapiens), sequence (Q04721 whole entry, looked up, canonical isoform): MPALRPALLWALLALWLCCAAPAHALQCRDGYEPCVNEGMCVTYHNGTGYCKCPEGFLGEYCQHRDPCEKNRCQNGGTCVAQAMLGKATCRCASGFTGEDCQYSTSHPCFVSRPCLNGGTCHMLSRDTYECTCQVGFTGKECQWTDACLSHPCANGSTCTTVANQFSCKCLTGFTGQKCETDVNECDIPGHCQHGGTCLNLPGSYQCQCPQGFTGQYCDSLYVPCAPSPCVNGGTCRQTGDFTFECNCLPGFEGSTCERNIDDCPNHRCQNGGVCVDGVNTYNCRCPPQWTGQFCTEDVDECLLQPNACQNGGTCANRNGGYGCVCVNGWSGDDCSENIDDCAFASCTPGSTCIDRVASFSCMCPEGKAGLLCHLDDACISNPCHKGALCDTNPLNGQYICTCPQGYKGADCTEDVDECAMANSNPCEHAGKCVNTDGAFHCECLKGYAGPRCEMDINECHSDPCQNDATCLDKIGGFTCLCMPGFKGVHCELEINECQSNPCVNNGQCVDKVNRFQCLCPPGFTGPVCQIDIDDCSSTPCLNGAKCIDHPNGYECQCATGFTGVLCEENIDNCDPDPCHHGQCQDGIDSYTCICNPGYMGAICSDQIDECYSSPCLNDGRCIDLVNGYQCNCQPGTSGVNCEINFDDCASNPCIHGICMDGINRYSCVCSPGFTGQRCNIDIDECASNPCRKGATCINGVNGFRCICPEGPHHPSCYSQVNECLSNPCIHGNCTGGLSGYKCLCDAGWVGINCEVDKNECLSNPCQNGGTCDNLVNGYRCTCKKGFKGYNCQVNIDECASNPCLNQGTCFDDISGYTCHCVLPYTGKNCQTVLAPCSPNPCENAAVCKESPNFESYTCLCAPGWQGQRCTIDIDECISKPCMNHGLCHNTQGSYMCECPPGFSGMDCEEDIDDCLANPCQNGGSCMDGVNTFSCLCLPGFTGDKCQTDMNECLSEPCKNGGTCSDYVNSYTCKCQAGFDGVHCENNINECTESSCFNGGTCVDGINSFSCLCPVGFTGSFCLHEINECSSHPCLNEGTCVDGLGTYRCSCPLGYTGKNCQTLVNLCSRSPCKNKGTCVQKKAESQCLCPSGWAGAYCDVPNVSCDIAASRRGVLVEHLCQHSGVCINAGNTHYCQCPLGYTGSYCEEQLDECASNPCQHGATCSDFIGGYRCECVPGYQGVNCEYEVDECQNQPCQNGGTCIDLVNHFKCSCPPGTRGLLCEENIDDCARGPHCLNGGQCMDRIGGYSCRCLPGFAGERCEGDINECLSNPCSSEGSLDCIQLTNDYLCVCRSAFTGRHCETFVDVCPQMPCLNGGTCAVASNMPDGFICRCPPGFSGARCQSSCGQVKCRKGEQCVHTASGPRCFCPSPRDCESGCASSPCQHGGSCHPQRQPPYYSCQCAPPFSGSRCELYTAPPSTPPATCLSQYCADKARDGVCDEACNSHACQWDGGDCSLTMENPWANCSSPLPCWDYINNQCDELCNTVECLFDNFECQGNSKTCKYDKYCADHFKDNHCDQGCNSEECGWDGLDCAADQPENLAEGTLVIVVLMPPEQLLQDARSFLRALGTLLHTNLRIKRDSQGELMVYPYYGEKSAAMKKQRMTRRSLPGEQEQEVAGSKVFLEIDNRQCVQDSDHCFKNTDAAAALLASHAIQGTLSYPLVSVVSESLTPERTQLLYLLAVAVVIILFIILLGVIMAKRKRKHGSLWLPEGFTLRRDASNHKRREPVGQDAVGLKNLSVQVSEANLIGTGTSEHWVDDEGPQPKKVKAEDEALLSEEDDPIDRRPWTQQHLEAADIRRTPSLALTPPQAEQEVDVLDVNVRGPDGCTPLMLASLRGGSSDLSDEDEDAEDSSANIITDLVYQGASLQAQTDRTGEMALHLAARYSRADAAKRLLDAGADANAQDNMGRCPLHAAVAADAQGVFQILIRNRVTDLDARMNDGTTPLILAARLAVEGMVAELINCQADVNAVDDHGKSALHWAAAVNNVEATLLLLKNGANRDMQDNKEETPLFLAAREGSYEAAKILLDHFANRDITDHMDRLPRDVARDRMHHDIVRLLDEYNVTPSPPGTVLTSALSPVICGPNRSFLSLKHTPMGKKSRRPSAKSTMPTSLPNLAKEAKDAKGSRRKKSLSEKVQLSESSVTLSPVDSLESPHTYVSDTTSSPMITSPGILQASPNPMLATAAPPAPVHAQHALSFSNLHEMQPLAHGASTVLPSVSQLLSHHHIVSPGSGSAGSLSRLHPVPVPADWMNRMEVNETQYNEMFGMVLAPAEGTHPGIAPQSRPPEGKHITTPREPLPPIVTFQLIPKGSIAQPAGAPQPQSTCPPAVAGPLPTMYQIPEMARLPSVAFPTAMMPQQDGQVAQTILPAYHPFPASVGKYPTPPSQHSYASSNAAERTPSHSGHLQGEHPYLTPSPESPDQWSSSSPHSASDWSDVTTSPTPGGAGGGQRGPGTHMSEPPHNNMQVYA

## COCCOC(=O)N1C(=O)[C@@]2(c3cc(C#CCCO)ccc31)[C@H](C(=O)N1CCN(c3ncccn3)CC1)[C@H]1C(=O)O[C@H](c3ccccc3)[C@H](c3ccccc3)N1[C@@H]2c1ccccc1OCCO
[1]
  composite z-score: -0.545
[2]
  composite z-score: 0.217
[3]
  composite z-score: -0.0546
[4]
  composite z-score: 0.537
[5]
  composite z-score: 1.3
[6]
  composite z-score: 1.37
[7]
  composite z-score: 1.15
[8]
  z-score: -0.428 (inactive)
[9]
  composite z-score: 0.335
[10]
  composite z-score: -0.0296
[11]
  composite z-score: 1.55
[12]
  z-score: 0.335 (inactive)
[13]
  z-score: 0.411 (inactive)
[14]
  z-score: 3.34 (inactive)
[15]
  composite z-score: 2.98
[16]
  z-score: 1.84 (inactive)
[17]
  composite z-score: -0.114
[18]
  composite z-score: 0.791
[19]
  composite z-score: 0.846
[20]
  composite z-score: 0.268

## CCCCCCC#C[Si](O[C@H](c1ccccc1)c1cn([C@H](CO)Cc2ccccc2)nn1)(C(C)C)C(C)C
[1]
  composite z-score: -0.206
[2]
  composite z-score: 0.0423
[3]
  composite z-score: -0.142
[4]
  composite z-score: 0.296
[5]
  composite z-score: -0.39
[6]
  composite z-score: -0.138
[7]
  composite z-score: 1
[8]
  z-score: -0.334 (inactive)
[9]
  composite z-score: -0.682
[10]
  composite z-score: -0.0324
[11]
  composite z-score: 1.55
[12]
  z-score: -2.3 (inactive)
[13]
  z-score: -16.2 (active)
[14]
  z-score: -1.57 (inactive)
[15]
  composite z-score: 1.7
[16]
  z-score: 1.16 (inactive)
[17]
  composite z-score: -0.198
[18]
  composite z-score: 0.0817
[19]
  composite z-score: -0.0029
[20]
  composite z-score: -0.115

## C=CCOC(=O)[C@@H]1[C@H]2C(=O)O[C@H](c3ccccc3)[C@H](c3ccccc3)N2[C@H](c2ccc(OCCOC(=O)[C@@H]3C[C@@H]4C(=O)N[C@@H](CCCC[N+](C)(C)C)C(=O)N4[C@@H]3c3cccc(OCCO)c3)cc2)[C@@]12C(=O)Nc1ccc(I)cc12
[1]
  composite z-score: 0.443
[2]
  composite z-score: 0.54
[3]
  composite z-score: 0.0378
[4]
  composite z-score: 0.291
[5]
  composite z-score: 0.872
[6]
  composite z-score: 0.498
[7]
  composite z-score: 1.23
[8]
  z-score: 3.07 (inactive)
[9]
  composite z-score: 0.493
[10]
  composite z-score: -0.117
[11]
  composite z-score: 1.56
[12]
  z-score: 1.02 (inactive)
[13]
  z-score: -0.945 (inactive)
[14]
  z-score: 0.115 (inactive)
[15]
  composite z-score: 2.94
[16]
  z-score: -0.674 (inactive)
[17]
  composite z-score: -0.0063
[18]
  composite z-score: 1.47
[19]
  composite z-score: 1.13
[20]
  composite z-score: 0.0321

## COC(=O)[C@@]1(Cc2ccccc2)[C@H]2c3cc(C(=O)N4CCCC4)n(Cc4nc5ccccc5[nH]4)c3C[C@H]2CN1C(=O)c1ccccc1
[1]
  composite z-score: 1.19
[2]
  composite z-score: 0.74
[3]
  composite z-score: -0.0879
[4]
  composite z-score: 0.115
[5]
  composite z-score: 1.72
[6]
  composite z-score: 2.07
[7]
  composite z-score: 0.807
[8]
  z-score: 2.63 (inactive)
[9]
  composite z-score: 1.65
[10]
  composite z-score: 0.507
[11]
  composite z-score: 1.54
[12]
  z-score: -0.0672 (inactive)
[13]
  z-score: 0.193 (inactive)
[14]
  z-score: 1.63 (inactive)
[15]
  composite z-score: 3.82
[16]
  z-score: 0.0607 (inactive)
[17]
  composite z-score: 0.746
[18]
  composite z-score: -0.192
[19]
  composite z-score: 1.11
[20]
  composite z-score: 0.13

## COCC(=C=CC[C@@H](O)c1ccccc1OCCO)C[C@@H](O)c1cc(Cl)cc(Cl)c1O
[1]
  composite z-score: -0.685
[2]
  composite z-score: 0.528
[3]
  composite z-score: -0.0276
[4]
  composite z-score: 1.14
[5]
  composite z-score: 1.09
[6]
  composite z-score: 0.935
[7]
  composite z-score: 1
[8]
  z-score: -0.914 (inactive)
[9]
  composite z-score: 0.624
[10]
  composite z-score: 0.164
[11]
  composite z-score: 1.53
[12]
  z-score: 0.157 (inactive)
[13]
  z-score: -0.563 (inactive)
[14]
  z-score: 0.0403 (inactive)
[15]
  composite z-score: 2.13
[16]
  z-score: 0.0142 (inactive)
[17]
  composite z-score: -0.053
[18]
  composite z-score: 1.42
[19]
  composite z-score: 1.07
[20]
  composite z-score: -0.0353
